PubChem BioAssay AID1822 (The Scripps Research Institute Molecular Screening Center, 2009)
Screen size: about 290,000 compounds; about 3,500 (1.2%) were called active. This is one part of a sample in which actives are shown more often than they occur.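 The calls were made as follows: active = inhibition above the campaign mean inhibition over all tested compounds plus 3 SD (cut at about 28% in these data); inactive = the rest.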

system: M18 aspartyl aminopeptidase (Plasmodium falciparum 3D7); assay: inhibition of P. falciparum M18 aminopeptidase – biochemical, QFRET, recombinant enzyme, primary screen (AID 1822); conditions: recombinant PfM18AAP, H-Glu-NHMec fluorogenic cleavage; at 7.35 µM; active compounds read high;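 also: 0% = plate median of test compound wells and 100% = 2 mM ZnCl2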

SMILES | inhibition
COc1cccc(N2C(=O)NC(=O)/C(=C\c3cn(C)c4ccccc34)C2=O)c1 | 31.5% (active)
Cc1cccc(N2C(=O)NC(=O)/C(=C\c3cnn(-c4ccccc4)c3)C2=O)c1 | -3.93% (inactive)
COc1cccc(N2C(=O)NC(=O)/C(=C\c3ccc([N+](=O)[O-])s3)C2=O)c1 | 9.11% (inactive)
CCOc1ccc(-c2cc(C)[n+](CCN(CC)CC)c(-c3ccc(OCC)cc3)c2)cc1 | -4.54% (inactive)
Cc1cccc(NC(=O)N2CC3CC(C2)c2cccc(=O)n2C3)c1 (stereo not given) | -2.4% (inactive)
